# Where “and” joins values, the source holds several entries; their conditions need not be identical. Equal values may be shown once. Results filed as inconclusive are left out. A call without a number means that no potency is given here. A structure can be active in one record and inactive in another. Calls of active or inactive are those of the source. Calls come from the whole dose curve; as a rule, active = well fitted curve in the direction sought with a large enough effect in the repeat runs; inconclusive = weak or mixed curves; inactive = no such curve, though single readings can be large; an effect the other way counts as inactive or inconclusive.
# Tests used:
# [1] = qHTS RealTime-Glo MT Cell Viability Assay in HepG2 cells - 40 hour (AID 1224870); note: nearly all actives have a fitted effect of over 50% in size; note: potency is the fitted concentration of half-maximal effect
# Procedure, shortened: (§1)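 HepG2 cells mixed with RealTime-Glo MT reagents (NanoLuc plus cell-permeant prosubstrate) were seeded at 600 cells/well, incubated 5 h at 37 C/5% CO2, then pinned with compounds in DMSO; nonlytic luminescence tracked viability during 40 h treatment.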
# [2] = A CellTox Green Cytotoxicity Assay to monitor cytotoxicity in HEK293 cells - 40 hour (AID 1224871); note: nearly all actives have a fitted effect of over 45% in size; note: potency is the fitted concentration of half-maximal effect
# Procedure, shortened: (§2)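 Homogeneous no-lysis format: HEK293 cell suspension mixed with CellTox Green reagent, seeded, incubated 5 h at 37 C/5% CO2, then dosed by pintool with compound in DMSO.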
# [3] = qHTS RealTime-Glo MT Cell Viability Assay in HEK293 cells - 16 hour (AID 1224872); note: nearly all actives have a fitted effect of over 50% in size; note: potency is the fitted concentration of half-maximal effect
# Procedure, shortened: (§3)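 Viability tracked continuously by luminescence as live cells reduce a prosubstrate for NanoLuc; HEK293 cells preincubated 5 h, compound-treated at 37 C, and read at 0, 8, 16, 24, 32 and 40 h.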
# [4] = qHTS RealTime-Glo MT Cell Viability Assay in HEK293 cells - 40 hour (AID 1224874); settings: RealTime-Glo luminescence; max response: stronger effect = lower value; note: nearly all actives have a fitted effect of over 50% in size; note: potency is the fitted concentration of half-maximal effect
# Procedure, shortened: (§4)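 Measured as luminescence from the same continuously cultured HEK293 wells at successive time points (0, 8, 16, 24, 32, 40 h) after compound addition. Reagent present from seeding; dosing at 5 h; incubation 37 C.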
# [5] = A CellTox Green Cytotoxicity Assay to monitor cytotoxicity in HEK293 cells - 24 hour (AID 1224875); note: nearly all actives have a fitted effect of over 45% in size; note: potency is the fitted concentration of half-maximal effect
# Procedure, shortened: as §2
# [6] = qHTS RealTime-Glo MT Cell Viability Assay in HepG2 cells - 32 hour (AID 1224877); note: nearly all actives have a fitted effect of over 55% in size; note: potency is the fitted concentration of half-maximal effect
# Procedure, shortened: (§5)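 Viability was tracked continuously by NanoLuc luminescence from prosubstrate reduced by living HepG2 cells, at successive time points over 40 h of compound exposure. Cells with reagent were preincubated 5 h at 37 °C before compound addition.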
# [7] = A CellTox Green Cytotoxicity Assay to monitor cytotoxicity in HepG2 cells - 24 hour (AID 1224878); note: nearly all actives have a fitted effect of over 45% in size; note: potency is the fitted concentration of half-maximal effect
# Procedure, shortened: (§6)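 Fluorescent DNA-binding dye, 600 HepG2 cells/well, 5 h preincubation then compound in DMSO; same plates read at 0–40 h, 37 C.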
# [8] = A CellTox Green Cytotoxicity Assay to monitor cytotoxicity in HepG2 cells - 40 hour (AID 1224879); note: nearly all actives have a fitted effect of over 40% in size; note: potency is the fitted concentration of half-maximal effect
# Procedure, shortened: as §6
# [9] = qHTS RealTime-Glo MT Cell Viability Assay in HEK293 cells - 0 hour (AID 1224880); note: top concentration of the series differs between compounds; nearly all actives have a fitted effect of over 45% in size
# Procedure, shortened: as §4
# [10] = A CellTox Green Cytotoxicity Assay to monitor cytotoxicity in HEK293 cells - 32 hour (AID 1224881); note: nearly all actives have a fitted effect of over 40% in size; note: potency is the fitted concentration of half-maximal effect
# Procedure, shortened: as §2
# [11] = A CellTox Green Cytotoxicity Assay to monitor cytotoxicity in HepG2 cells - 0 hour (AID 1224882); note: nearly all actives have a fitted effect of over 35% in size
# Procedure, shortened: as §6
# [12] = A CellTox Green Cytotoxicity Assay to monitor cytotoxicity in HepG2 cells - 32 hour (AID 1224883); note: nearly all actives have a fitted effect of over 50% in size; note: potency is the fitted concentration of half-maximal effect
# Procedure, shortened: as §6
# [13] = A CellTox Green Cytotoxicity Assay to monitor cytotoxicity in HEK293 cells - 8 hour (AID 1224884); note: nearly all actives have a fitted effect of over 35% in size
# Procedure, shortened: as §2
# [14] = qHTS RealTime-Glo MT Cell Viability Assay in HepG2 cells - 16 hour (AID 1224885); note: nearly all actives have a fitted effect of over 50% in size; note: potency is the fitted concentration of half-maximal effect
# Procedure, shortened: as §5
# [15] = qHTS RealTime-Glo MT Cell Viability Assay in HEK293 cells - 24 hour (AID 1224886); note: nearly all actives have a fitted effect of over 50% in size; note: potency is the fitted concentration of half-maximal effect
# Procedure, shortened: as §3
# [16] = qHTS RealTime-Glo MT Cell Viability Assay in HEK293 cells - 8 hour (AID 1224887)
# Procedure, shortened: as §4
# [17] = A CellTox Green Cytotoxicity Assay to monitor cytotoxicity in HEK293 cells - 16 hour (AID 1224888); note: nearly all actives have a fitted effect of over 35% in size
# Procedure, shortened: as §2
# [18] = qHTS RealTime-Glo MT Cell Viability Assay in HepG2 cells - 0 hour (AID 1224889); note: nearly all actives have a fitted effect of over 50% in size
# Procedure, shortened: as §5
# [19] = qHTS RealTime-Glo MT Cell Viability Assay in HepG2 cells - 8 hour (AID 1224873); note: nearly all actives have a fitted effect of over 55% in size; note: potency is the fitted concentration of half-maximal effect
# Procedure, shortened: as §1
# [20] = A CellTox Green Cytotoxicity Assay to monitor cytotoxicity in HepG2 cells - 16 hour (AID 1224876); note: nearly all actives have a fitted effect of over 45% in size; note: potency is the fitted concentration of half-maximal effect
# Procedure, shortened: as §6
smiles,measurement,setting,value
Cc1cccc(C(=O)O)c1,Potency,[1],inactive
same,Potency,[2],inactive
same,Potency,[3],inactive
same,max response,[4],0.572% (inactive) and -3.52% (inactive)
same,Potency,[5],inactive
same,Potency,[6],inactive
same,Potency,[7],inactive
same,Potency,[8],inactive
same,Potency,[9],inactive
same,Potency,[10],inactive
same,Potency,[11],inactive
same,Potency,[12],inactive
same,Potency,[13],inactive
same,Potency,[14],inactive
same,Potency,[15],inactive
same,Potency,[16],inactive
same,Potency,[17],inactive
same,Potency,[18],inactive
CCCCc1oc2ccccc2c1C(=O)c1cc(I)c(OCCN(CC)CC)c(I)c1,Potency,[1],39.2 µM (active)
same,Potency,[2],44 µM (active)
same,Potency,[3],39.2 µM (active) and 21.3 µM (active)
same,Potency,[19],39.2 µM (active)
same,Potency,[6],39.2 µM (active) and 23.9 µM (active)
same,Potency,[8],31.1 µM (active) and 26.8 µM (active)
same,Potency,[9],inactive
same,Potency,[10],44 µM (active)
same,Potency,[11],inactive
same,Potency,[12],34.9 µM (active) and 26.8 µM (active)
same,Potency,[13],inactive
same,Potency,[14],39.2 µM (active)
same,Potency,[15],34.9 µM (active) and 23.9 µM (active)
same,Potency,[18],inactive
C/C=C/C(=O)O,Potency,[1],inactive
same,Potency,[2],inactive
same,Potency,[3],inactive
same,max response,[4],2.91% (inactive) and 4.68% (inactive)
same,Potency,[5],inactive
same,Potency,[20],inactive
same,Potency,[6],inactive
same,Potency,[8],inactive
same,Potency,[9],inactive
same,Potency,[10],inactive
same,Potency,[11],inactive
same,Potency,[12],inactive
same,Potency,[13],inactive
same,Potency,[14],inactive
same,Potency,[15],inactive
same,Potency,[17],inactive
same,Potency,[18],inactive
O=C=Nc1ccc(Cc2ccc(N=C=O)cc2)cc1,Potency,[1],inactive
same,Potency,[2],inactive
same,Potency,[19],inactive
same,max response,[4],-12.4% (inactive) and 1.24% (inactive)
same,Potency,[5],inactive
same,Potency,[20],inactive
same,Potency,[6],inactive
same,Potency,[8],inactive
same,Potency,[9],inactive
same,Potency,[10],inactive
same,Potency,[11],inactive
same,Potency,[12],inactive
same,Potency,[13],inactive
same,Potency,[14],inactive
same,Potency,[15],inactive
same,Potency,[16],inactive
same,Potency,[17],inactive
same,Potency,[18],inactive
CNCCCC12CCC(c3ccccc31)c1ccccc12,Potency,[1],38.9 µM (active) and 26.8 µM (active)
same,Potency,[2],49 µM (active)
same,Potency,[19],inactive
same,Potency,[4],49 µM (active) and 23.9 µM (active)
same,Potency,[5],54.9 µM (active)
same,Potency,[20],54.9 µM (active) and 26.8 µM (active)
same,Potency,[6],43.6 µM (active) and 23.9 µM (active)
same,Potency,[7],43.6 µM (active) and 23.9 µM (active)
same,Potency,[8],34.7 µM (active) and 23.9 µM (active)
same,Potency,[10],49 µM (active)
same,Potency,[11],inactive
same,Potency,[12],34.7 µM (active) and 23.9 µM (active)
same,Potency,[13],inactive
same,Potency,[14],49 µM (active)
same,Potency,[15],49 µM (active)
same,Potency,[16],inactive
c1ccc2c(c1)c1cccc3ccc4cccc2c4c31,Potency,[1],inactive
same,Potency,[2],inactive
same,Potency,[19],inactive
same,Potency,[4],19.5 µM (active)
same,max response,[4],-16.2% (inactive)
same,Potency,[5],inactive
same,Potency,[6],inactive
same,Potency,[8],inactive
same,Potency,[9],inactive
same,Potency,[10],inactive
same,Potency,[11],inactive
same,Potency,[12],inactive
same,Potency,[13],inactive
same,Potency,[14],inactive
same,Potency,[15],inactive and 19.5 µM (active)
same,Potency,[17],inactive
same,Potency,[18],inactive

# From PubChem BioAssay (Tox21)
